Assay results: PubChem BioAssay (NCATS)
Inconclusive results are not listed. Where a call stands in place of a potency, no number is given. Unmarked numbers belong to inactive results. The source made the active and inactive calls. Calls come from the whole dose curve; as a rule, active = well fitted cell-killing curve with a large enough effect; inconclusive = small, poorly fitted or top-dose-only effect, or effect the other way; inactive = no such curve, though single readings can be large or run the other way.

Experiments:
[1] = Viability qHTS for spleen associated tyrosine kinase inhibitor (SYKi) naive MV4-11 cells (AID 1963823); conditions: MV4-11 AML viability, CellTiter-Glo luminescence, 72 h; series mostly up to 45 µM; note: nearly all actives have a fitted effect of over 40% in size
Outline: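 Seeding of 500 SYKi-naive MV4-11 cells per well onto pre-dispensed compounds preceded a 72 hr incubation at 37 C. Luminescent CellTiter-Glo signal, read after 10 min at room temperature, reflected viable cells.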

[2] = Viability qHTS for spleen associated tyrosine kinase inhibitor (SYKi) drug resistant MV4-11 cells (AID 1963824); conditions: SYKi-resistant MV4-11 viability, CellTiter-Glo, 72 h; series mostly up to 45 µM; note: nearly all actives have a fitted effect of over 35% in size
Outline: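 SYK-inhibitor-resistant MV4-11 AML cells were seeded at 500 per well onto compound and cultured 72 hours (37 °C, 5% CO2). CellTiter-Glo was then added, and after 10 min at room temperature, luminescence gave viability.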
Potency is the fitted concentration of half-maximal effect.

| SMILES | Potency [1] | Potency [2] | viability (% of control) [1] | viability, % of control [2] |
| --- | --- | --- | --- | --- |
| CC(=O)N[C@@H](CC(C)C)C(=O)N[C@@H](CCC(=O)O)C(=O)N[C@@H](CCC(=O)O)C(=O)N[C@@H](CC(=O)O)C(=O)Nc1ccc2c(C(F)(F)F)cc(=O)oc2c1 | inactive | inactive | – | – |
| CC1(C)CC[C@]2(C(=O)O[C@@H]3O[C@H](CO)[C@@H](O)[C@H](O)[C@H]3O)CC[C@]3(C)C(=CCC4[C@@]5(C)C[C@@H](O)[C@H](O)[C@](C)(C=O)C5CC[C@]43C)[C@@H]2[C@@H]1O (stereo partly specified) | inactive | inactive | – | – |
| C=CCN(/C=C1\C(=O)OC(COC)C2(C)C1=C(O)C(=O)C1=C2C(OC(C)=O)CC2(C)C(=O)CCC12)CC=C (stereo unspecified) | 13 µM (active) | 20.6 µM (active) | – | – |
| C=C1CCC2C(C(C)(C)O)CCC2(C)CC(O)C(=C)CCC1O (stereo unspecified) | 9.04 µM (active) | 11.4 µM (active) | – | – |
| O=S(=O)(Nc1ccccn1)c1ccc(N=Cc2c(O)[nH]c3ccc4ncsc4c23)cc1 | 0.0944 µM (active) | 0.299 µM (active) | – | – |
| C[C@@H]1O[C@@H](O[C@H]2[C@H](OC(=O)C34CCC(C)(C)CC3C3=CCC5C6(C)CC(O)C(O[C@@H]7O[C@H](CO)[C@@H](O)[C@H](O)[C@H]7O)C(C)(C(=O)O)C6CCC5(C)C3(CO)CC4)O[C@H](C)[C@H](O)[C@@H]2O)[C@H](O)[C@H](O)[C@H]1O[C@@H]1OC[C@@H](O)[C@H](O)[C@H]1O (stereo partly specified) | – | – | 87% [at 9.25 µM] | 109% [at 9.25 µM] |
| C/C=C/C=C/C=C/C(=O)N(C)C(C(=O)NC(C)C(=O)N1CCCC1C(N)=O)C(C)C (stereo unspecified) | inactive | inactive | – | – |
| C/C=C(\C)C(=O)OCC1OC(OC2OC(CO)C(O)C(O)C2O)C(O)C(O)C1O (stereo unspecified) | inactive | inactive | – | – |
